MITF inh = inhibitors of MITF, primary screen, MITF inhibitor project, cell-based, luminescence. TRPM1 promoter luciferase, 24 h. 0.28% of 37,000 active. inhibition, % (test concentration not listed). AID 2240, 2010; in the data active means inhibition above about 85%; inconclusive means no clear call, values can overlap the other calls; inactive means below about 68%;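 further: human melanocyte line stably carrying TRPM1 promoter luciferase reporter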
PD-1 reverse act = activators reversing PD-1 mediated T-cell inhibition, primary screen, luminescence, primary human CD4 T cells, PD-L1 beads. activation, % (test concentration not listed). CellTiter-Glo 96 h. 29,000 tested, under 10 active; call rule not given here;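 further: 0% = median vehicle wells and 100% = positive control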
Hedgehog inh = Hedgehog pathway signaling inhibitors, primary screen, luminescence, Shh-LIGHT2 cells, Gli-luciferase; 2.1% of 22,000 active; inhibition, % (concentration not given with the values); Shh-LIGHT2 Gli-luciferase reporter, 30 h;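 active means mean inhibition across valid replicates above about 65%, limit read from the data; inconclusive means mean under the limit, yet half or more replicates past it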;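 further: pathway switched on by Shh-conditioned medium diluted 1 in 25 in low serum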
The depositor's hits bear a star; u = inconclusive; x = not tested or not shown. Only a selection was taken, and hits are over-represented in it overall.

SMILES | MITF inh | PD-1 reverse act | Hedgehog inh
OC(COc1ccc(Cl)cc1)Cn1cnc(-c2ccccc2)c1 (stereo not drawn) | -2 | 1 | x
C=C1C(=O)O[C@H]2C1[C@H](OC(=O)/C(C)=C/CO)C/C(C)=C\CC[C@@]1(CO)OC21 (stereo partly drawn) | 26 | -15 | 4
CCOC(=O)C1=C(C)NC(=S)NC1c1ccc(-c2ccccc2Cl)o1 (stereo not drawn) | 11 | -3 | 6
Cn1c(SCC(=O)Nc2ccccc2Cl)nnc1-c1cccnc1 | -7 | 1 | x
C=C(CO)C(=O)O[C@H]1CC(=C)[C@@H]2CC(=O)[C@H](C)[C@@H]2[C@H]2OC(=O)C(=C)[C@@H]21 | 31 | -6 | 40
C[C@H]1CN([C@@H](C)CO)C(=O)c2cccc(NS(=O)(=O)c3ccccc3)c2O[C@H]1CN(C)S(=O)(=O)c1cccs1 | 0 | x | -3
Cc1ccc(S(=O)(=O)Nc2cccc3c2O[C@H](CN(C)CC2CCCCC2)[C@@H](C)CN([C@@H](C)CO)C3=O)cc1 | -1 | 0 | -7
C[C@@H]1CN([C@@H](C)CO)C(=O)c2cc(NC(=O)Nc3ccc(C(F)(F)F)cc3)ccc2O[C@@H]1CN(C)S(C)(=O)=O | 4 | 1 | x
CC(C)(C)c1cc(-c2cccs2)c(C#N)c(SCC(=O)Oc2ccccc2)n1 | -6 | -32 | 65*
Cc1noc(C)c1S(=O)(=O)Nc1cccc2c1O[C@H](CN(C)C)[C@H](C)CN([C@@H](C)CO)C2=O | 1 | 1 | 7
C[C@@H]1CN([C@@H](C)CO)C(=O)c2cccc(NS(=O)(=O)c3ccccc3)c2O[C@@H]1CN(C)Cc1ccc(C(=O)Nc2ccccc2N)cc1 | 22 | 0 | x
C[C@@H]1CN([C@@H](C)CO)C(=O)Cc2cc(NS(C)(=O)=O)ccc2O[C@@H]1CN(C)CC1CCCCC1 | 5 | x | -19
Cc1csc2sc(-c3ccnc(SCC(=O)c4ccccc4)n3)c(C)c12 | -24 | 0 | 70*
COc1cc(NC(=O)CSc2nnc(-c3ccncc3)n2-c2ccc(C)cc2)cc(OC)c1 | 9 | -2 | x
C[C@H](CO)N1C[C@H](C)[C@@H](CN(C)Cc2ccc(C(F)(F)F)cc2)Oc2c(NC(=O)c3ccc(-c4nccs4)cc3)cccc2C1=O | 67 | -6 | u
Oc1cc(O)cc(/C=C/c2ccc(O)c(O)c2)c1 | 94* | x | 82*
COc1ccccc1NC(=O)/C=C\c1ccco1 | -61 | -19 | 68*
C[C@H]1CN([C@@H](C)CO)C(=O)c2cccc(NC(=O)C3CCCCC3)c2O[C@@H]1CN(C)C(=O)Nc1ccc2c(c1)OCO2 | -3 | x | 45
N#CC(C#N)=C(Nc1ccccc1Cl)SCc1cccc(F)c1 | 89* | -1 | 112*
CC1=C(C#N)C(C(F)(F)F)(C(F)(F)F)N=C(C2CCCCC2)N1 | 65 | -2 | 105*
C[C@H]1CC[C@@H]2[C@@H](C(=O)c3c(O)c([C@]4(O)CC[C@@H](O)[C@H]5O[C@H]54)cn(O)c3=O)[C@@H](C)C=C[C@H]2C1 | 67 | -11 | 94*
C=C1C(=O)OC2CC1C(OC(C)=O)C/C(C)=C\CC/C(C)=C\CC[C@]2(C)O (stereo partly drawn) | u | x | 87*
COc1ccccc1OCCn1c(S(=O)(=O)O)nc2ccccc21 | -7 | x | x
COc1ccc(S(=O)(=O)Nc2ccc3c(c2)C(=O)N([C@H](C)CO)C[C@H](C)[C@@H](CN(C)Cc2ccc(Cl)c(Cl)c2)OCCCC[C@@H](C)O3)cc1 | u | x | 69*
Cc1noc(C)c1NC(=O)N(C)C[C@@H]1Oc2c(NC(=O)NC3CCCCC3)cccc2C(=O)N([C@H](C)CO)C[C@@H]1C | -1 | x | 15
SMILES | MITF inh | PD-1 reverse act | Hedgehog inh
Cc1noc(C)c1S(=O)(=O)Nc1ccc2c(c1)CC(=O)N([C@@H](C)CO)C[C@H](C)[C@@H](CN(C)C(=O)Nc1ccc(C(F)(F)F)cc1)O2 | 11 | x | u
Cc1cc(C)c(NC(=O)CSc2nc(-c3ccccc3)c(-c3ccccc3)[nH]2)c(C)c1 | 92* | -6 | x
C=C(C)C(=O)OC1CC(CO)CCC/C(CO)=C\C2OC(=O)C(=C)C21 (stereo not drawn) | x | x | 71*
COc1ccc(NC(=O)N(C)C[C@@H]2Oc3ccc(NC(=O)Nc4cccc5ccccc45)cc3CC(=O)N([C@H](C)CO)C[C@H]2C)cc1 | -5 | -1 | x
O=C(CSc1n[nH]c(-c2ccc(Cl)cc2)n1)Nc1ccc(F)c(Cl)c1 | 41 | -2 | x
CO[C@@H]1C=C[C@@]23c4cc5c(cc4CN(CC2O)[C@H]3C1)OCO5 (stereo partly drawn) | 49 | -1 | 88*
COc1ccc(NC(=O)Cn2c(=O)n(-c3ccc(Cl)cc3)c(=O)c3c4c(sc32)CCCC4)cc1 | -12 | x | x
Cc1csc2sc(-c3ccnc(SCC(=O)NCc4ccccc4)n3)c(C)c12 | -5 | -2 | x
COc1c(O[C@@H]2O[C@H](CO)[C@@H](O)[C@H](O)[C@H]2O)cc2c(c1OC)-c1ccc(SC)c(=O)cc1C(NC(C)=O)CC2 (stereo partly drawn) | 2 | 1 | -68
O=c1cc(N2CCOCC2)oc2c1ccc1ccccc12 | -2 | -1 | -70
C[C@H]1C[C@@H]2[C@H]([C@@H](O)C[C@@]3(C)[C@H]2CC[C@]3(O)C(=O)CO)[C@@]2(C)C=CC(=O)C=C12 | -32 | x | 70*
CC1(C)CC[C@@]2(C(=O)O)C(C1)C1=CCC3[C@@]4(C)CC[C@H](O[C@@H]5O[C@H](C(=O)O)[C@@H](O[C@@H]6OC[C@@H](O)[C@H](O)[C@H]6O)[C@H](O)[C@H]5O)C(C)(C)C4CC[C@@]3(C)[C@]1(C)C[C@H]2O (stereo partly drawn) | x | x | 2
Cc1ccc(S(=O)(=O)Nc2ccc3c(c2)CC(=O)N([C@@H](C)CO)C[C@@H](C)[C@@H](CN(C)Cc2ccc(C(=O)Nc4ccccc4N)cc2)O3)cc1 | 11 | 1 | x
C[C@H]1CC2C([C@@H](O)C[C@@]3(C)C2CC[C@]3(O)C(=O)CO)[C@@]2(C)C=CC(=O)C=C12 (stereo partly drawn) | -18 | x | 32
Cc1ccc(S(=O)(=O)N(C)C[C@@H]2Oc3c(NC(=O)NC4CCCCC4)cccc3C(=O)N([C@@H](C)CO)C[C@@H]2C)cc1 | 32 | x | 100*
COc1ccc(NC(=O)N(C)C[C@@H]2Oc3ccc(NS(=O)(=O)c4ccc(Cl)cc4)cc3CC(=O)N([C@@H](C)CO)C[C@@H]2C)cc1 | 12 | x | -13
